This is a sample that favours compounds with a hit; in the whole collection about 1.3% have one here.
RN4220 kill: kills Staphylococcus aureus RN4220; S. aureus RN4220 growth, OD600, 16 h; inhibition, % (concentration not given with the values); 330,000 compounds, 0.33% hits; in the data active = inhibition above about 85%;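 note: plate controls were untreated cells for no effect and reference antibiotic for full effect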
MazEF act: increases E. coli MazEF RNase cleavage of RNA | 350,000 compounds, 0.32% hits | activation, % at 20 µM | FAM/BHQ RNA-DNA oligo cleavage fluorescence, 5 h; in the data active = activation above about 50%
Target sequence (P0AE70 whole entry, looked up): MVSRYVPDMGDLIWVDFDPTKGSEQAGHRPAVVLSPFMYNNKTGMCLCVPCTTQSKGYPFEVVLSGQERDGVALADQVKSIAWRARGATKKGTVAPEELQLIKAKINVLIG
TcdB inh: TcdB glycohydrolase inhibition. TcdB glycohydrolase enzymatic assay, plate reader. 350,000 compounds, 0.24% hits. P18177. inhibition, % at 9.99 µM; in the data active = inhibition above about 10%
Mtb hypoxia rep: Mtb hypoxia fluorescent reporter inhibition | M. tuberculosis hypoxia-regulated fluorescent reporter, fluorescence | AID 1159583 | 300,000 compounds, 0.1% hits | fluorescence inhibition, % (no concentration beside the values); in the data active = fluorescence inhibition mostly above about 23%, no sharp cut-off; inactive = mostly below about 17%
Sa ugtP lethal: compounds lethal to S. aureus RN4220 ugtP deletion mutant; OD600 growth, 16 h; growth inhibition, % (concentration not given with the values); 330,000 compounds, 0.54% hits; in the data active = growth inhibition above about 68%;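 note: plate controls were untreated wells for no effect and antibiotic for full effect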
PfHsp40 rescue: compounds rescuing yeast from Plasmodium falciparum HSP40 toxicity; S. cerevisiae expressing PfHsp40, growth rescue, ATP luminescence; growth rescue, % at 12.5 µM; 340,000 compounds, 0.68% hits; AID 504582; in the data active = growth rescue above about 28%, passing the limit was not always enough; inconclusive = no clear call, values can overlap the other calls;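 note: yeast W303a lacking pdr1 and pdr3 grown in galactose medium; growth measured after three days at 30 °C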
An asterisk follows results filed as active; ? = inconclusive; . = no result shown; + = active, no number.

SMILES	RN4220 kill	MazEF act	TcdB inh	Mtb hypoxia rep	Sa ugtP lethal	PfHsp40 rescue
CC(=O)Nc1nc(-c2ccc([N+](=O)[O-])cc2)cs1	2.7	3.1	2.9	1.0	6.6	-1.6
CC(/C=C/c1ccco1)=N\NC(=O)c1cc(Cl)ccc1O	.	-6.8	0.9	.	.	74.8*
COC(=O)c1ccccc1NC(=O)NCc1ccncc1	.	114.1*	1.9	.	.	-2.2
COc1ccc(Nc2nc3ccc(C)cc3cc2C#N)c(OC)c1	5.9	138.9*	-4.2	15.3	3.5	-0.1
COC(=O)c1cc(NC(=S)Nc2cc(Cl)cc(Cl)c2)cc(C(=O)OC)c1	99.2*	4.1	-4.2	-11.9	99.3*	0.2
C[C@@H]1CN([C@H](C)CO)C(=O)Cc2cc(NS(=O)(=O)c3cccs3)ccc2O[C@H]1CN(C)Cc1ccc2c(c1)OCO2	.	.	0.6	.	.	.
CCC1=C(OC(=O)N(CC)CC)N2C(=O)OC(=NCCOC)[C@]2(Cc2ccccc2)C2C1=CCC1C(=O)NC(=O)C12 (some centres not stated)	11.4	.	.	15.8	-0.9	.
Cc1ccc(C(CNC(=O)c2ccc(Br)o2)N2CCN(C)CC2)cc1 (configuration not stated)	3.3	2.5	-1.6	1.1	-1.1	0.1
O=C(C[C@@H]1CC[C@@H](NC(=O)Cc2cccnc2)[C@@H](CO)O1)Nc1ccccc1	.	.	0.0	.	.	.
Cc1cc(N2C(=O)C(O)=C(C(=O)c3cc4ccccc4o3)C2c2cccc(Br)c2)no1 (configuration not stated)	100.4*	8.4	1.0	-5.6	100.2*	2.7
CC1=CC(C)[C@H](C=Nn2c(=O)[nH]c3c([nH]c4ccc(Br)cc43)c2=O)C(C)C1 (some centres not stated)	100.0	.	.	1.6	66.2*	.
CCCC(=O)N1CCN(c2ccc(NC(=S)NC(=O)c3cccc(C)c3)cc2)CC1	94.4	10.1	0.3	3.5	+	9.5
Cc1ccc(C(=O)NC(=S)Nc2ccccc2C(F)(F)F)cc1C	-6.4	-10.7	.	0.7	69.5	32.1*
COc1cc(Cn2c(-c3ccc(O)c(OC)c3)nc3ccccc32)ccc1O	5.2	-0.4	15.0*	8.1	15.1	0.3
COc1cccc(C=Nn2c(SC)nnc2-c2ccccc2)c1OC	2.7	.	.	-2.0	-4.7	.
Oc1ccc(C=NC2CCCCC2)c(O)c1	4.3	19.8	1.6	-0.8	6.0	35.3*
Cc1ccc(S(=O)(=O)N2CCN(CC(=O)NC(=O)NCc3ccccc3)CC2)cc1C	4.9	95.0*	0.9	.	-2.0	1.2
Cc1ccc(NS(=O)(=O)c2ccc3c(c2)NC(=O)CCS3)c(C)c1	98.0*	5.4	-1.6	13.0	95.6*	-0.6
Cl/C(C=Nn1cnnc1)=C/c1ccccc1	3.5	.	.	6.2	6.7	.
Oc1ccc(CNc2ccccc2F)c2cccnc12	8.6	9.3	-3.3	11.3	-9.6	39.2*
c1csc(-c2csc(-c3cccs3)n2)c1	2.1	-1.8	.	8.0	30.0	1.4
COc1cccc(/C=N/Nc2ncnc3scc(-c4ccccc4)c23)c1O	.	-62.2	.	.	.	421.9*
COCC#Cc1ccc2c(c1)O[C@@H](CN(C)S(=O)(=O)c1cccc(F)c1)[C@H](C)CN([C@@H](C)CO)S2(=O)=O	.	.	-1.8	.	.	.
Cc1cc(N2C(=O)C(O)=C(C(=O)c3cc4ccccc4o3)C2c2ccc(OC(C)C)cc2)no1 (configuration not stated)	100.4*	0.5	-0.6	3.5	100.2*	0.1
CC(=NNC(=O)c1ccc(Cn2cccn2)o1)c1cccc(NC(=O)c2ccncc2)c1	1.6	.	.	11.2	10.1	.
SMILES	RN4220 kill	MazEF act	TcdB inh	Mtb hypoxia rep	Sa ugtP lethal	PfHsp40 rescue
CC(NC(=O)c1ccccc1)C(=O)NN=Cc1ccco1 (configuration not stated)	1.5	.	.	0.6	5.7	.
Cc1ccc(S(=O)(=O)N[C@H]2CC[C@@H](CC(=O)NCc3ccc(Cl)c(Cl)c3)O[C@@H]2CO)cc1	.	.	1.6	.	.	.
COc1ccc(CN(C)C[C@H]2Oc3c(NS(=O)(=O)c4cn(C)cn4)cccc3C(=O)N([C@H](C)CO)C[C@H]2C)cc1	.	.	0.7	.	.	.
COc1cc(-c2cc(C(=O)Nc3c(Cl)cc(Cl)cc3Cl)c3ccccc3n2)cc(OC)c1OC	-0.1	-6.6	-0.3	0.0	-23.8	0.3
COc1ccc(NC(=O)Nc2nc3c(s2)CCCC3)cc1	5.0	0.7	0.5	2.5	-6.6	56.1*
CN(CC(=O)Nc1ccccc1Cl)CC(=O)c1c(N)n(Cc2ccccc2)c(=O)n(C)c1=O	-0.5	66.5*	0.1	10.8	1.7	2.6
O=C(O)COc1ccc2c3c(c(=O)oc2c1)CCCC3	2.7	8.9	-1.1	-2.6	-1.3	0.1
Cc1ccc(CN=C2Nc3ccccc3CS2)cc1	40.6	5.9	.	-20.6	82.2*	-0.6
CCCNC(=O)N1C[C@H](C)[C@H](OC)CN(C)C(=O)c2ccc(NC(=O)CC)cc2OC[C@H]1C	.	.	-0.3	.	.	.
N#C/C(=N\Nc1cccc(C(F)(F)F)c1)C(=O)c1csc(-c2cccnc2)n1	.	-6.1	-1.9	.	.	1.1
C[C@@H]1CCCCO[C@@H](CN(C)Cc2ccncc2)[C@@H](C)CN([C@H](C)CO)C(=O)c2cc(NC(=O)CCCN(C)C)ccc2O1	.	.	-3.9	.	.	.
COc1cc(Br)cc(/C=C/c2ccc3cccc(O)c3n2)c1O	-8.1	4.8	2.9	15.7	4.4	-0.2
COc1ccc(/C=C/C(=O)OCC(=O)NC2CCCC2)c(OC)c1	3.5	7.3	-3.8	9.7	46.9	-0.6
CS(=O)(=O)N(Cc1ccc(C(=O)NC2CCCC2)cc1)c1ccccc1	0.5	7.8	-6.4	9.6	8.5	-1.3
COc1ccc(C(=NO)C(=NO)c2ccc(OC)cc2)cc1	3.3	.	.	1.3	8.3	.
CCn1cc(C(=O)O)c(=O)c2cnc(N3CCN(C(=S)NC(=O)c4ccccc4Cl)CC3)nc21	98.5*	2.0	.	-7.4	94.3*	.
CCCCCCNC(=O)CC(c1ccccc1)c1cc(Br)ccc1O (configuration not stated)	-15.1	4.4	.	.	-26.4	39.6*
COc1ccc(-c2csc(NC(=O)c3ccccc3Br)c2C(=O)O)cc1	14.4	2.7	-0.1	14.1	-14.9	57.8*
CCC(ONc1ccccc1C(F)(F)F)(C(=O)NN(C)C)c1ccccc1 (configuration not stated)	-0.1	2.0	-0.5	14.8	9.2	54.1*
COc1cc2cnc(-c3ccccc3)c(-c3ccc(C(F)(F)F)cc3)c2cc1OC	100.0*	-7.1	1.1	-3.8	100.5*	4.8
CC(CC(=O)Nc1ccc(Cl)c(C(F)(F)F)c1)=NNC(=O)c1cnccn1	-0.4	.	.	0.1	-6.1	.
Cc1ccc(C[n+]2c(-c3ccc(C)cc3)cc(-c3ccc(C)cc3)cc2-c2ccc(C)cc2)cc1	100.8*	-0.6	.	.	100.6*	?
CC(=O)Nc1ccc(N(C(=O)c2ccco2)C(C(=O)NC2CCCC2)c2cccs2)cc1 (configuration not stated)	6.7	2.6	13.4*	-4.3	2.3	0.9
CCOC(=O)C1=NN(C(=O)c2ccc(OC)cc2)C(O)(c2ccc(Cl)cc2)C1 (configuration not stated)	3.7	1.2	-0.1	7.5	-12.9	1.0
